Data reported in a collection of fitness landscapes (doi:10.1016/j.celrep.2020.107928).
Over roughly 81,000 sequences, “one-hybrid fitness for binding NBS DNA” has its median near -0.1; the highest 2% begin near 0.36. Only a selection was taken, and the highest values are over-represented in it overall.

B1: Caulobacter ParB omega fusion; a variant is named by its letters at X, in order, B8GW30 (parent)
chain: MESVVVGEPGMSEGRRGLGRGLSALLGEVDAAPAQAPGEQLGGSREAPIEILQRNPDQPRRTFREEDLEDLSNSIREKGVLQPILVRPSPDTAGEYQIVAGERAWRAAQRAGLKTVPIMVRELDDLAVLEIGIIENVQRADLNVLEEALSYKVLMEKFERTQENIAQTIGKSXSHVANXMRLLXLPDEVQSYLVSGELTAXHARAIAAAADPVALAKQIIEGGLSVRETEALARKAPNLSAGKSKGGRPPRVKDTDTQALESDLSSVLGLDVSIDHRGSTGTLTITYATLEQLDDLCNRLTRGI

Variants of: B1
Assay: one-hybrid fitness for binding NBS DNA (the Noc-binding site; scaled: cognate 1, non-cognate 0); higher = stronger binding
Settings: with NBS DNA site
Procedure, shortened: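 The reporter was HIS3, with the binding site 19 bp from the promoter, in E. coli USO used for bacterial one-hybrid selection of Caulobacter ParB libraries with four specificity codons randomised. Growth was on M9 lacking histidine, with 0.1 mM IPTG and 5 mM 3-AT, for 48 hours at 37°C. Illumina sequencing covered plasmids before and after selection; three replicate libraries were pooled and variants with under 10 reads dropped. A fitness score is the log change in variant-to-wild-type read ratio, rescaled to the cognate and non-cognate references.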

one-hybrid fitness for binding NBS DNA, 0.522:
QTSS

one-hybrid fitness for binding NBS DNA, 0.334:
QHRN

one-hybrid fitness for binding NBS DNA, 0.706:
RCRT

one-hybrid fitness for binding NBS DNA, 0.345:
QMDT

one-hybrid fitness for binding NBS DNA, 0.487:
QCLT

one-hybrid fitness for binding NBS DNA, 0.365:
RRLH

one-hybrid fitness for binding NBS DNA, 0.379:
QATT

one-hybrid fitness for binding NBS DNA, 0.303:
RSLS

one-hybrid fitness for binding NBS DNA, 0.431:
RMLR

one-hybrid fitness for binding NBS DNA, 0.503:
RMHR

one-hybrid fitness for binding NBS DNA, 0.546:
QHGR

one-hybrid fitness for binding NBS DNA, 0.517:
RCYT
QYAR

one-hybrid fitness for binding NBS DNA, 0.266:
RCDT

one-hybrid fitness for binding NBS DNA, 0.327:
QSLT

one-hybrid fitness for binding NBS DNA, 0.602:
RSRT

one-hybrid fitness for binding NBS DNA, 0.295:
QMET

one-hybrid fitness for binding NBS DNA, 0.23:
RRLN

one-hybrid fitness for binding NBS DNA, 0.449:
QCSS

one-hybrid fitness for binding NBS DNA, 0.447:
QMGT

one-hybrid fitness for binding NBS DNA, 0.309:
RMLS

one-hybrid fitness for binding NBS DNA, 0.572:
KRAT

one-hybrid fitness for binding NBS DNA, 0.457:
QMST

one-hybrid fitness for binding NBS DNA, 0.396:
RCLS

one-hybrid fitness for binding NBS DNA, 0.36:
QMWT

one-hybrid fitness for binding NBS DNA, 0.463:
QMTT

one-hybrid fitness for binding NBS DNA, 0.525:
RKLR

one-hybrid fitness for binding NBS DNA, 0.52:
QMNT

one-hybrid fitness for binding NBS DNA, 0.615:
RIRT

one-hybrid fitness for binding NBS DNA, 0.497:
QMHT

one-hybrid fitness for binding NBS DNA, 0.436:
QMYT

one-hybrid fitness for binding NBS DNA, 0.486:
QCTT

one-hybrid fitness for binding NBS DNA, 0.253:
RMIR

one-hybrid fitness for binding NBS DNA, 0.307:
QLTS

one-hybrid fitness for binding NBS DNA, 0.322:
RSYT

one-hybrid fitness for binding NBS DNA, 0.255:
GTKR

one-hybrid fitness for binding NBS DNA, 0.314:
QITT

one-hybrid fitness for binding NBS DNA, 0.376:
QMSS

one-hybrid fitness for binding NBS DNA, 0.34:
RIYT

one-hybrid fitness for binding NBS DNA, 0.227:
RKLH

one-hybrid fitness for binding NBS DNA, 0.56:
QKTT

one-hybrid fitness for binding NBS DNA, 0.221:
QTSN

one-hybrid fitness for binding NBS DNA, 0.451:
RRRI
FAFL

one-hybrid fitness for binding NBS DNA, 0.989:
QHRR

one-hybrid fitness for binding NBS DNA, 0.736:
RMRR

one-hybrid fitness for binding NBS DNA, 0.759:
QRTT

one-hybrid fitness for binding NBS DNA, 0.403:
QSTT

one-hybrid fitness for binding NBS DNA, 0.312:
QMPT

one-hybrid fitness for binding NBS DNA, 0.493:
QQKQ

one-hybrid fitness for binding NBS DNA, 0.571:
QHHR

one-hybrid fitness for binding NBS DNA, 0.393:
QLTT

one-hybrid fitness for binding NBS DNA, 0.565:
KRFT

one-hybrid fitness for binding NBS DNA, 0.223:
QMQY

one-hybrid fitness for binding NBS DNA, 0.471:
QHYR

one-hybrid fitness for binding NBS DNA, 0.411:
RMQR

one-hybrid fitness for binding NBS DNA, 0.505:
QMAT

one-hybrid fitness for binding NBS DNA, 0.606:
RRLS

one-hybrid fitness for binding NBS DNA, 0.248:
QHPR

one-hybrid fitness for binding NBS DNA, 0.348:
RMFR

one-hybrid fitness for binding NBS DNA, 0.301:
QTTY

one-hybrid fitness for binding NBS DNA, 0.363:
QHWR

one-hybrid fitness for binding NBS DNA, 0.364:
FAFR

one-hybrid fitness for binding NBS DNA, 0.424:
RMYR

one-hybrid fitness for binding NBS DNA, 0.289:
RMWR

one-hybrid fitness for binding NBS DNA, 0.621:
RART

one-hybrid fitness for binding NBS DNA, 0.37:
QHSS

one-hybrid fitness for binding NBS DNA, 0.545:
RMNR

one-hybrid fitness for binding NBS DNA, 0.433:
RMCR

one-hybrid fitness for binding NBS DNA, 0.79:
QMRT

one-hybrid fitness for binding NBS DNA, 0.366:
QYFR

one-hybrid fitness for binding NBS DNA, 0.412:
QHTT

one-hybrid fitness for binding NBS DNA, 0.402:
QMIT

one-hybrid fitness for binding NBS DNA, 0.468:
RMSR

one-hybrid fitness for binding NBS DNA, 0.527:
QTLT

one-hybrid fitness for binding NBS DNA, 0.352:
QHIR

one-hybrid fitness for binding NBS DNA, 0.416:
RCLR

one-hybrid fitness for binding NBS DNA, 0.421:
QQRQ

one-hybrid fitness for binding NBS DNA, 0.392:
QMQT

one-hybrid fitness for binding NBS DNA, 0.607:
RRKI

one-hybrid fitness for binding NBS DNA, 0.603:
QTTT

one-hybrid fitness for binding NBS DNA, 0.353:
QSSS
RAYT

one-hybrid fitness for binding NBS DNA, 0.395:
QMLT
QQVQ

one-hybrid fitness for binding NBS DNA, 0.339:
QMCT
RSLR

one-hybrid fitness for binding NBS DNA, 0.456:
RFRT

one-hybrid fitness for binding NBS DNA, ≤ 0.2:
IAMY
QCIF
PRQG
VKPT
YCVL
DHNQ
SNYG
PCIT
NGMR
RLHW
LRLN
RGQR
QHGN
QHHQ
QHGD
QHHN
IYTG
QEPT
QKVW
HKNP
NTTN
VWNG
CAIM
PVVW
YKVT
VSTT
QMTL
QSTN
QLTP
QSTH
QMTQ
QPTT
LYGT
ACDR
DHGS
GRAP
MVHG
SQHN
QKTP
DRTT
QATD
QNTT
QKTM
QTTG
QATH
ERNT
SKLS
CYAV
RIEC
GTHW
QHTY
QHTM
KWAC
TYFR
RRYI
RREI
RCKI
RRVI
VLSD
DRYG
SACR
CRNI
ARTS
KCAT
NRFT
KRAH
DRFT
ERLC
DGPR
DMRT
QTLK
QMHQ
QMHG
KGMW
IVAT
PGEM
MPVM
GHRC
NPHC
QMAF
QMAG
QMND
QMSF
QPLT
QMSG
CHMT
EHDV
SSEQ
RILE
RWLC
ADHS
SITC
TCAG
QMLN
QMIN
QMGM
QMQF
QMGL
QMLP
HGKF
ARGT
PESN
MRTC
LKVF
YDRK
EANW
QMSP
QHSP
QHSH
QMSH
QPSS
QTSP
NGMI
PSRF
GSQF
RLMM
HSIS
RMSN
RMSP
RMQG
RMRP
RMQF
RMPR
RYMW
MSPG
AAPF
KVSV
SDKS
WSYG
SPGT
PNYD
KQNC
VKNL
FTGV
QSPF
TTVG
GWPD
RMGN
RMLN
RMHM
RMGH
RMAD
RMHF
LIKT
VQSV
DCSG
TPHH
LLVG
TAIG
HVIC
VVRW
RMCH
RMDR
RMCN
RMNN
NAAS
FAYR
FARL
FAAR
FAAL
MKNR
NTMM
VTYY
HWST
WHPR
RKLN
RPLR
VCVG
QFIL
QQAQ
QQLQ
QQYQ
QQVF
QQSQ
FDNG
NNAW
YMTS
GPQR
YAEG
QGWN
VMDS
LDDR
SESE
DLGS
RIPT
RFYT
RFDT
RPRT
RERT
PNYV
RQPS
SQNC
HISC
LSFT
TGSY
KYSS
CQDS
RPYT
RSIT
CPVW
KHGP
QYFN
QYAN
QYAH
QYFS
INHG
YKQS
TADE
RCLH
RPLS
RRLP
RRLD
GLNS
KRSF
ASNS

one-hybrid fitness for binding NBS DNA, 0.46:
RMAR

one-hybrid fitness for binding NBS DNA, 0.236:
RAWT

one-hybrid fitness for binding NBS DNA, 0.479:
RMGR
